The source of these data is PubChem BioAssay (NCATS).

The structures appear in SMILES notation. Several values for one entry are separate records, joined by “and”; a condition that tells them apart may be missing. Equal values may be shown once. Inconclusive results are not listed. Values without a mark were called inactive. Activity calls are given as the source filed them. The call rests on the fitted dose curve; in most records, active means well fitted cell-killing curve with a large enough effect; inconclusive means small, poorly fitted or top-dose-only effect; inactive means flat fitted curve, though single readings scatter.
On the % scale 0 is the no-effect control and ±100 the full control effect; potency means the concentration at half of the fitted maximal effect.

A short description of this test: qHTS of pediatric cancer cell lines to identify multiple opportunities for drug repurposing: Primary screen for TC32 cells (AID 1347089). Further: nearly all actives have a fitted effect of over 60% in size. As to conditions: TC32 Ewing sarcoma viability, CellTiter-Glo luminescence, 48 h; series mostly up to 45.8 µM; activity change, negative = cytotoxic: at the top concentration. The text has this: Drug repurposing or repositioning has been offered as a strategy for drug development in oncology programs. This approach has special potential for childhood cancers and other rare or orphan diseases, where the expected return on new drug development has been a disincentive to pharmaceuticals.
In this project we exploit the poly-pharmacology of drugs to discover new indications via phenotypic screening of a panel of 19 well-characterized cell lines derived from solid tumors seen in children and adolescents. The goal is to identify approved drugs with previously unrecognized anticancer properties that has the potential to reveal new mechanisms and biological processes involved in carcinogenesis or drug resistance. We employed a titration-based paradigm (quantitative high-throughput screening or qHTS), where all compounds were tested at multiple concentrations for their effect on cell viability. Concentration-response curves (CRCs) were derived directly from the primary screen, and both potency and efficacy values were used to identify compounds with robust bioactivity profiles. We screened the NIH Chemical Genomics Center (NCGC) Pharmaceutical Collection (NPC) and Mechanism Interrogation Plate (MIPE) small molecule collections of approved and investigational compounds against these cell lines; and measured metabolically active cells after 48 hours of compound treatment as a proxy for cell viability.
Assay Submitter: Nathalia J. Martinez, National Center for Advancing Translational Sciences, National Institutes of Health, Rockville, MD, USA; email: natalia.martinez@nih.gov
[1] Shen, M et al. Quantitative high-throughput phenotypic screening of pediatric cancer cell lines identifies multiple opportunities for drug repurposing. Oncotarget 2017 Dec 19;9(4):4758-4772. PMID 29435139.
The cells were obtained from University of North Carolina (UNC), Pediatric Preclinical Testing Program (PPT), and Coriell Institute (CI).
qHTS cell viability assay:
Cells were assayed in growth media at a density of 500-1,000 cells/well. Five microliters of cells were dispensed into 1,536-well, white, solid-bottom, TC-treated plates (Greiner Bio One) using a multidrop dispenser and incubated at 37 degrees C, 5% CO2, under a humidified atmosphere for 5 hours. Twenty-three nanoliters of compounds and controls (neutral control DMSO or positive control bortezomib at final concentration of 2.3 uM) were subsequently transferred by Kalypsys pintool. For primary screens, the MIPE collection was tested at 11-point dilutions (final concentrations range from 0.78 nM to 46 µM) and the NPC collection at 8-point dilutions (final concentrations range from 0.59 nM to 46 µM). Compounds tested in follow-up screens were assayed at 11-point dilutions. Cells were incubated for 48 hours, followed by addition of 3 uL of CellTiter-Glo (Promega). After a 15min incubation at room temperature, samples were analyzed for luminescence intensity using a ViewLux High-throughput CCD imager equipped with clear filters.
With `CN(C)C1CCN(C(=O)c2ccc(NC(=O)Nc3nc(N4CCOCC4)nc(N4CCOCC4)n3)cc2)CC1`, the Potency was 65.8 nM (active).

For `COc1cc2c(cc1OC)CN(CCc1ccc(NC(=O)c3cc(OC)c(OC)cc3NC(=O)c3cnc4ccccc4c3)cc1)CC2`, the “activity change, negative = cytotoxic” value is 1.33%.

As to `Oc1ccc(C2=Cc3ccc(O)cc3OC2)cc1`, the Potency was 7390 nM (active).

Take `CN(C)Cc1cccc(N=C(c2ccccc2)c2c(O)[nH]c3cc(C(=O)N(C)C)ccc23)c1`: the “activity change, negative = cytotoxic” value is -0.395%.

On to `CCn1c(C(=O)N(C2CC2)C2CC2)cc2c3c(ncn3C)c(Nc3cc(C)n(C)n3)nc21`, for which the “activity change, negative = cytotoxic” value was 8.71%.

On to `COc1ccc(-c2oc3c(CC=C(C)C)c(OC4O[C@H](CO)[C@@H](O)[C@H](O)[C@@H]4O)cc(O)c3c(=O)c2OC2O[C@@H](C)[C@H](O)[C@@H](O)[C@@H]2O)cc1` (stereo not given in full), for which the “activity change, negative = cytotoxic” value was 9.11%.

As to `CC[C@H]1OC(=O)[C@H](C)[C@@H](O[C@H]2C[C@@](C)(OC)[C@@H](O)[C@H](C)O2)[C@H](C)[C@@H](O[C@@H]2O[C@H](C)C[C@H](N(C)C)[C@@H]2O)[C@](C)(O)C[C@@H](C)CN(C)[C@H](C)[C@@H](O)[C@]1(C)O`, the “activity change, negative = cytotoxic” value was 9.89%.

Regarding `CCOc1ccc(Nc2nc(-c3c(C)nc4ccccn34)cs2)cc1`, the Potency was 165 nM (active).

For the compound `CN1[C@@H]2CCC[C@@H]1CC(NC(=O)c1nn(C)c3ccccc13)C2` (stereo not given in full), the “activity change, negative = cytotoxic” value was 5.31%.

For `CC(=NNC(=S)N1CCC1)c1ccccn1`, the Potency was 41.5 nM (active).

For the compound `NC(=O)c1cnc(-c2ccc(C3(N)CCC3)cc2)c(-c2ccccc2)c1`, the “activity change, negative = cytotoxic” value is 0.189%.

As for `C[C@@H](O)[C@H]1C(=O)N2C(C(=O)O)=C(S[C@@H]3CN[C@H](C(=O)N(C)C)C3)[C@H](C)[C@H]12`, the Potency entry was “inactive”.

As for `N#C[C@H]1C[C@H]2C[C@@H]2N1C(=O)[C@@H](N)C12CC3CC(CC(O)(C3)C1)C2`, the “activity change, negative = cytotoxic” value was 3.54%.

`CC1(C)Cc2c(sc(NC(=S)NC(=O)c3ccccc3)c2C(=O)O)CO1`: the “activity change, negative = cytotoxic” value was 7.18%.

Regarding `Nc1ncnc2c1nc(Cl)n2[C@@H]1O[C@H](CO)[C@@H](O)[C@@H]1O`, the “activity change, negative = cytotoxic” value was 5.53%.

On to `O=C1Nc2ccc(Cl)cc2C(C#CC2CC2)(C(F)(F)F)O1` (stereo not given), for which the “activity change, negative = cytotoxic” value is -6.48%.

`O=C1NC(=O)C(=Cc2cccc(C(F)(F)F)c2)S1`: the “activity change, negative = cytotoxic” value is 4.5%.

`CCN(CC)CCOC(=O)c1ccc(N)cc1`: the “activity change, negative = cytotoxic” value is 9.91%.

Consider `Cn1cc(C=C2C(=O)Nc3cccnc32)c2ccccc21`, for which the “activity change, negative = cytotoxic” value is 5.31%.

With `Clc1ccc(C(c2ccc(Cl)cc2)n2cc[n+](CC(OCc3ccc(Cl)cc3Cl)c3ccc(Cl)cc3Cl)c2)cc1` (stereo not given), the “activity change, negative = cytotoxic” value was -10.7%.

Consider `CC(C)(C(=O)NCC(F)(F)C(F)(F)F)C(=O)N[C@@H]1C(=O)Nc2ccccc2-c2ccccc21`, for which the “activity change, negative = cytotoxic” value was 4.24%.

As for `COc1ccc(C2CC(c3ccccc3)=NN2c2ccc(S(N)(=O)=O)cc2)cc1` (stereo not given), the “activity change, negative = cytotoxic” value is 8.01%.

As to `CON=C(C(=O)N[C@@H]1C(=O)N2C(C(=O)OCOC(=O)C(C)(C)C)=C(C=Cc3scnc3C)CS[C@H]12)c1csc(N)n1`, the “activity change, negative = cytotoxic” value is -13.1%.

With `CC(=O)CCCCn1c(=O)c2c(ncn2C)n(C)c1=O`, the “activity change, negative = cytotoxic” value is 6.69%.

As to `CN(C)Cc1ccc(-c2nc3cccc4c3n2CCNC4=O)cc1`, the “activity change, negative = cytotoxic” value was -10.5%.

Turning to `CC[C@@H]1C=C(C)C[C@H](C)C[C@H](OC)[C@H]2O[C@@](O)(C(=O)C(=O)N3CCCC[C@@H]3C(=O)O[C@H](C(C)=C[C@@H]3CC[C@H](Cl)[C@H](OC)C3)[C@H](C)[C@@H](O)CC1=O)[C@H](C)C[C@H]2OC`, the “activity change, negative = cytotoxic” value is 10.7%.

Turning to `COc1cc(O)c2c(c1)C(=O)c1cc(C)cc(O)c1C2=O`, the “activity change, negative = cytotoxic” value was 7.06% [at 16 µM].

In the case of `O=C1NC(=O)C(=Cc2ccc3nccnc3c2)S1`, the “activity change, negative = cytotoxic” value was -3.11% [at 16 µM].

In the case of `O=C(NOCC(O)CO)c1cc(Br)c(F)c(F)c1Nc1ccc(I)cc1F` (stereo not given), the “activity change, negative = cytotoxic” value was 5.37%.

As for `CC[C@]1(O)C[C@@H]2CN(CCc3c([nH]c4ccccc34)[C@@](C(=O)OC)(c3cc4c(cc3OC)N(C)[C@H]3[C@@](O)(C(=O)OC)[C@H](OC(C)=O)[C@]5(CC)C=CCN6CC[C@]43[C@@H]65)C2)C1`, the Potency is 118 nM (active) and 592 nM (active).

Take `COc1ccc(-c2nc(N3CCOCC3)c3sc(CN(C)c4ncc(C(=O)NO)cn4)cc3n2)cn1`: the Potency was 41.5 nM (active).

In the case of `OC[C@H]1O[C@@H](n2cnc3c2NC=NC[C@@H]3O)C[C@H]1O`, the “activity change, negative = cytotoxic” value was 12.6%.

On to `COc1cc2nc(-c3ccc(N4CCN(C)CC4)cc3)nc(NCCN3CCOCC3)c2cc1OC`, for which the Potency is 523 nM (active).

Take `COc1ccc2c(Oc3ccc(NC(=O)c4c(C)n(CC(C)(C)O)n(-c5ccccc5)c4=O)cc3F)ccnc2c1`: the “activity change, negative = cytotoxic” value was 10.7%.

In the case of `COc1ccc(-c2coc3cc(O)ccc3c2=O)cc1`, the “activity change, negative = cytotoxic” value was 6.49%.

Consider `Cc1ccccc1C(C(=O)NC1CCCCC1)N(C(=O)Cn1ccnc1C)c1cccc(F)c1` (stereo not given), for which the “activity change, negative = cytotoxic” value was 4.42%.

With `CC(=O)c1ccc(S(=O)(=O)NC(=O)NC2CCCCC2)cc1`, the “activity change, negative = cytotoxic” value is 10.2%.

Turning to `O=C(O)CCC1CCC(c2cc(F)ccc2F)(S(=O)(=O)c2ccc(Cl)cc2)CC1` (stereo not given), the “activity change, negative = cytotoxic” value is 3.93%.

Turning to `C[C@@H]1CCN(C(=O)CC#N)C[C@H]1N(C)c1ncnc2[nH]ccc12`, the “activity change, negative = cytotoxic” value is -14.9%.

Regarding `COc1cc2ncnc(-n3nc(-c4ccccn4)nc3N)c2cc1OC`, the “activity change, negative = cytotoxic” value was -0.776%.
